# Source: PubChem (National Center for Advancing Translational Sciences (NCATS))
# Rows were chosen to be rich in hits. Some 7.8% of all compounds tested hit in one or more screens of this group.
# VACV Venus inh: vaccinia inhibition (Venus reporter). Vaccinia virus Venus reporter expression, fluorescence. Potency, µM (titrated, usually from 36.5 µM), usual class: inhibitors. 0.46% of 330,000 active; calls by dose curve; tested in A549 cells; further: nearly all actives have a fitted effect of over 30% in size
# Vaccinia mCherry: vaccinia inhibition (mCherry reporter); Vaccinia virus mCherry reporter infection, fluorescence; Potency, µM (highest dose often 36.5 µM), actives largely listed as inhibitors; 0.63% of 310,000 active; AID 720579; calls by dose curve; tested in A549 cells; further: nearly all actives have a fitted effect of over 35% in size
# HCMV inh: human cytomegalovirus inhibition; activity change, negative = inhibition, % at 57.5 µM; HFF cells, HCMV-luciferase reporter, 72 h; hits give low values; 4.5% of 410,000 active; in the data active means activity change below about -60%; inconclusive means no clear call, values can overlap the other calls; inactive means above about -39%
#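 Compounds were evaluated in HFFs infected with an HCMV luciferase reporter virus (MOI 1 PFU/cell). Luciferase in lysates collected 72 h post infection served as the replication measure.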
# HCV inh: blocks hepatitis C virus | AID 651820 | Potency, µM (series often up to 41.8 µM), usual class: inhibitors | 3.4% of 340,000 active | Huh7.5.1 HCVcc-Cre infection, luciferase reporter, 44 h; active means well fitted inhibition curve with a large enough effect; inconclusive means small, poorly fitted or top-dose-only effect, or another doubt; inactive means no such curve, though single readings can be large or run the other way
#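 HCVcc-Cre virus at an moi near 0.5 was added right after compound to cells cultured 4 h from seeding (1,000 cells/well). Luciferase activity was determined 44 h later, 15 min after substrate addition at RT.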
# LASV entry inh: Lassa virus entry inhibition | Lassa virus pseudotype entry inhibition, cell reporter | Potency, µM (doses to about 37.9 µM), hits mostly inhibitors | 1.2% of 300,000 active | AID 540256; calls by dose curve; tested in HEK293 cells; further: nearly all actives have a fitted effect of over 50% in size
# MARV entry inh: blocks Marburg virus binding to or entry into cells. Marburg virus pseudotyped entry inhibition, cell reporter. Potency, µM (top dose mostly 37.8 µM), hits mostly inhibitors. 1.8% of 300,000 active. AID 540276; calls by dose curve; tested in HEK293 cells
# Numbers stand for hits; - = inactive; ? = inconclusive; . = no result shown; ! = not active in a repeat; [ ] = remark or other dose.
SMILES,VACV Venus inh,Vaccinia mCherry,HCMV inh,HCV inh,LASV entry inh,MARV entry inh
CC(=O)c1c(C)nc2sc3c(=N)n(N)cnc3c2c1-c1ccc(Cl)cc1,4.5µM,3.5µM,?,?,-,?
CCOC(=O)c1c(CN2CCN(C)CC2)n(-c2ccccc2)c2cc(Br)c(O)cc12,.,.,-,14µM,.,.
C=CCn1c(C)cc(C(=O)CSc2nc3ccccc3c(=O)[nH]2)c1C,?,?,-,-,?,?
Nc1ccc2nc(-c3ccccc3)c(-c3ccccc3)nc2c1,-,?,-,-,-,-
OCC1(Cc2ccccc2)CCN(Cc2cnc(-c3cccc4ccccc34)nc2)CC1,-,-,-,-,-,?
C=CCNC(=S)/N=c1/scc(C)n1C,.,.,-,-,?,?
CN(C)CCCn1cnc2c(c1=N)C(c1ccccc1)c1ccc3ccccc3c1O2 (stereo not drawn),18µM,?,-98,8.9µM,.,.
CC(C)(C)Nc1ncnc2sc(-c3ccccc3)cc12,.,.,-73,?,.,.
Cc1ccc(S(=O)(=O)c2nc(S(=O)(=O)c3ccccc3)sc2N2CCN(CCO)CC2)cc1,.,.,-98,-,.,.
CCCc1cc(=O)c2c(O)ccc(OC)c2o1,-,-,-,?,-,-
O=C(Cc1ccccc1Cl)NO,-,-,.,.,.,.
O=C(/C=C/c1ccc(Br)cc1)NCc1cccs1,-,-,-61,-,2.6µM,-
Cc1cccc(/C=C/C(=O)c2ccc([N+](=O)[O-])o2)c1,11µM,?,-103,0.63µM,.,.
Cc1ccccc1C1(CC(=O)N2CC3CC4CC(C3)CC2C4)CC(=O)N(Cc2cccnc2)C1=O (stereo not drawn),-,-,.,.,.,.
COc1ccc(CNC(=O)C2CCN(C(=O)c3ccc(-n4ccc5ccccc54)s3)CC2)cc1,-,-,-,.,?,.
COc1ccc(/C=N/NC(=O)CC#N)cc1Oc1nc(Cl)ncc1F,.,.,-,-,.,.
CCC[C@H]1[C@H](NCc2ccccc2)CC[C@@]23CCCN2C(=O)CCC[C@@H]13,.,.,-,.,.,.
COc1ccc2cc1Oc1ccc(cc1)C[C@H]1c3c(cc4c(c3Oc3cc5c(cc3OC)CCN(C)[C@@H]5C2)OCO4)CCN1C,-,-,-,14µM,.,.
O=C(NCCc1csc(-c2ccc(Cl)cc2)n1)c1cccs1,-,-,?,.,-,.
c1ccc(-n2cccc2CNC2CCCCC2)cc1,-,-,.,-,-,21µM
Cc1ccc([N+](=O)[O-])cc1-c1ccc(/C=N/NC(=O)c2cc3c(ccc4ccccc43)o2)o1,-,.,-,?,-,-
CCNC(=S)NNC(=O)c1ccc(S(=O)(=O)NCc2ccco2)cc1,-,-,-100,-,-,?
Cc1cc(C(=O)CSc2nc3ccc(Cl)cc3[nH]2)c(C)n1CC1CCCO1 (stereo not drawn),-,?,-66,8.9µM,?,13µM
CCC(O)(CC)C(=O)NN(C(=O)CCl)c1ccccc1,-,-,-94,-,-,?
Cc1cc(C)c(Cc2c(C)nc3c(C(=O)NCc4ccco4)cnn3c2C)c(C)c1,-,-,-99,8.9µM,-,?
SMILES,VACV Venus inh,Vaccinia mCherry,HCMV inh,HCV inh,LASV entry inh,MARV entry inh
Cc1cccc(N2CCN(Cc3nnc(-c4cccc(Br)c4)o3)CC2)c1C,-,-,-,.,-,-
Cc1ccc(S(=O)(=O)CC(=O)Nc2ccc(S(=O)(=O)Nc3ccccn3)cc2)cc1,.,.,-,-,.,.
C[C@]12CCCCC3=CC(=O)C=C[C@@]31OC(=O)CC2,.,.,-,.,.,.
Cc1nc(Nc2ccc(O)cc2)c2c3c(sc2n1)CCCC3,?,11.2µM,-75.9,?,?,?
C=CC[C@@](C(C)=O)(C(=O)OC)[C@@H](NC(=O)OC)c1ccccc1,.,.,.,.,.,-
CNC(=O)c1ccc2nc(-c3cccc(C)c3)c(-c3cccc(C)c3)nc2c1,-,-,.,.,.,.
CCOc1cc(/C=N/NC(N)=O)cc(Br)c1OCC(=O)Nc1cccc2ccccc12,-,.,-,17.8µM,-,-
O=C(Cc1csc(Nc2nc(=S)[nH]c3ccccc23)n1)NCc1cccc(Cl)c1,.,.,-,?,-,?
Cc1ccc(-n2nc(C(=O)N(C)c3ccc(C)c(C)c3)c3c4ccccc4n(C)c3c2=O)cc1,-,-,-,.,?,-
CC1CCN(CC(O)COCCC23CC4CC(CC(C4)C2)C3)CC1 (stereo not drawn),-,?,-75,35µM,?,6.5µM
COC(=O)[C@]1(Cc2ccccc2)N[C@H](c2ccc(-c3ccc(F)cc3)cc2)[C@@H]2C(=O)N(C)C(=O)[C@@H]21,?,-,-,11.2µM,.,.
COc1cc(OC)c(-c2nn3c(-c4n[nH]c5c4CCC5)nnc3s2)cc1OC,?,7.08µM!,.,.,.,.
NCCOc1ccc(C2CCCCC2)cc1,-,-,-,-,-,?
COC(=O)C1=C(C(=O)OC)[C@@H]2N(C)c3ccccc3[C@@]23CCC(=O)N(Cc2cc(OC)c(OC)c(OC)c2)C3=N1,.,.,.,.,.,-
COc1ccc(OC)c(NC(=O)c2cccc(NC(=O)c3ccccc3)c2)c1,-,-,?,10µM,?,?
COc1cccc2sc3ccc(C#CC4(O)CCCCC4)cc3c(=O)c12,-,-,-,?,.,.
COC(=O)[C@]12OC[C@]34C([C@@H](O)[C@@H]1O)[C@]1(C)CC(=O)C(O)=C(C)[C@@H]1C[C@H]3OC(=O)[C@H](O)[C@@H]24 (stereo partly drawn),0.89µM,?,?,?,.,.
COc1ccc(F)c(CN(C)CC2CCCN(CCc3ccc(F)cc3)C2)c1 (stereo not drawn),-,-,-,?,?,11µM
O=C(/C=C/Sc1ccc(C(F)(F)F)cn1)c1ccccc1,.,.,-,10µM,.,.
OCCCNc1ncnc2sc(-c3ccccc3)cc12,-,-,-,?,?,?
COc1ccc(C=CC(=O)c2ccc(OCc3ccccc3)c(OC)c2)cc1OC,11.2µM,28.2µM,-87.4,.,.,.
COc1ccc(NC(=O)CN(c2ccccc2F)S(=O)(=O)c2ccc(C)cc2)c(OC)c1,.,.,-,11.2µM,.,.
CN(C)c1ccc(N=Nc2nc3ccccc3n2C)cc1,.,.,?,10µM,.,.
CCn1c(C)c(C)c2cc(C(=O)NCCN3CCCCCC3)ccc21,.,.,-,13µM,.,.
COc1c(C=O)c(O)cc2c1C(=O)c1ccccc1C2=O,-,-,.,.,.,.
SMILES,VACV Venus inh,Vaccinia mCherry,HCMV inh,HCV inh,LASV entry inh,MARV entry inh
COc1cc(/C=C/C(=O)c2ccc(C)cc2)ccc1OCC#N,?,?,-,?,10µM,?
CC(C)NC(=O)Cn1ncn2c(cc3cc(F)ccc32)c1=O,-,-,-,.,.,-
O=C(NCCC1CCCCN1S(=O)(=O)c1cccs1)C(=O)Nc1ccccc1F (stereo not drawn),-,-,-,8.91µM,-,?
O=C(N/N=C/c1ccc(-c2ccc([N+](=O)[O-])cc2)o1)C(O)c1ccccc1 (stereo not drawn),-,?,-,?,-,?
COc1ccc(NS(=O)(=O)c2cccc(C(=O)NCC(c3ccccc3)N(C)C)c2)cc1 (stereo not drawn),-,-,-,-,-,-
Cc1cccc(C)c1NC(=O)c1cn(-c2ccccc2)nc1-c1ccccc1,-,-,-64,?,-,-
COc1ccc(NC(=O)COc2ccccc2Cc2ccccc2)cc1S(N)(=O)=O,-,?,-73,10µM,?,?
